Reference: PubChem BioAssay (Tox21)
Results filed as inconclusive are left out. The source holds several records for some structures; these can differ, active in one and inactive in another. Calls of active or inactive are those of the source. The call rests on the fitted dose curve; in most records, active means well fitted activation curve with a large enough effect; inconclusive means small, poorly fitted or top-dose-only effect; inactive means flat fitted curve, though single readings scatter.

assay: qHTS assay to identify small molecule phospholipidosis (PLD) inducers (AID 1259344); conditions: HepG2 phospholipidosis, LipidTOX Red imaging, 24 h; series mostly up to 38.3 µM; PLD induction: at the top concentration
Source text: National Center for Advancing Translational Sciences [NCATS]
Drug-induced Phospholipidosis (PLD) caused by cationic amphiphilic drugs is characterized by the appearance of unicentric or multicentric-lamellar bodies when viewed under electron microscope. Electron microscopy is the gold standard method for PLD detection, however, this method is time-consuming and labor intensive, making it unsuitable for evaluating a large set of compounds. A cell-based phospholipidosis assay has been developed using the LipidTox reagent in HepG2 cells and miniaturized into a 1536-well plate format. Drug induced phospholipid accumulation is stained with the LipidTox dyes in red color which then is determined using an automated high content screening system.
HepG2 cells are dispensed at 900 cells/3 uL/well into Collagen I-coated 1536-well black-wall/clear-bottom assay plates (Greiner Bio-One, Monroe, NC) using the Multidrop Combi 8 channel dispenser (Thermo Fisher, Waltham, MA, USA). The assay plates are incubated at 37 C for 4 hours to allow the cell attachment. 3 uL of 1:500 LipidTOX Red dye is added using the dispenser, and then 23 nL compounds are added via a Wako Pintool station (Wako Automation, San Diego, CA). Amiodarone, a known PLD inducer, was used as a positive control and DMSO was used as a negative control. The assay plates were then incubated at 37 C for 24 hours.
For fixations, 4 uL of 8% paraformaldehyde fixative solution containing 10 ug/mL Hoechst 33342 in Dulbecco's phosphate-buffered saline (DPBS) is added using a Kalypsys washer/dispenser (Kalypsys, San Diego, CA, USA). After incubation at room temperature for 30 min, the assay plates are washed once with DPBS using a Kalypsys washer/dispenser. The assay plates are then sealed and stored at 4 C before imaging. The fluorescence intensities (595 nm excitation, 615 nm emission for LipidTOX; 352 nm excitation, 461 nm emission for Hoechst 33342) are measured using an ImageXpress Micro Widefield High Content Screening System (Molecular Devices, Sunnyvale, CA, USA) with a 20x Plan Fluor objective. Images are acquired for one site in each well and analyzed with the MetaXpress software (Molecular Devices) using the Transfluor module. Several algorithmic outputs, such as pit count per well, pit count per cell, pit integrated intensity per well, and pit integrated intensity per cell, are used for quantitative image analysis for PLD.
On the % scale 0 is the no-effect control and ±100 the full control effect; potency means the concentration at half of the fitted maximal effect.

SMILES	PLD induction	Potency
c1ccc(CNCCNCc2ccccc2)cc1	10.2% (inactive)	–
CCCCNc1ccc(C(=O)OCCOCCOCCOCCOCCOCCOCCOCCOCCOC)cc1	0.0539% [at 15.5 µM] (inactive)	–
CC1(c2ccccc2)OC(C(=O)O)=CC1=O (stereo not given)	1.5% (inactive)	–
C[C@H](CCC(=O)O)[C@H]1CC[C@H]2[C@@H]3CC[C@@H]4C[C@H](O)CC[C@]4(C)[C@H]3C[C@H](O)[C@]12C	1.24% (inactive)	–
CN(C)CCN(Cc1ccc(Cl)cc1)c1ccccn1	-3.78% [at 0.137 µM] (inactive)	–
COc1ccc(-c2nc3ccc(C4=NNC(=O)CC4C)cc3[nH]2)cc1 (stereo not given)	3.56% (inactive)	–
NCC(=O)CCC(=O)O	-0.815% (inactive)	–
CCN(CC)CCOC(=O)C(c1ccccc1)C1CCCCC1 (stereo not given)	8.99% (inactive)	–
CC(C)C[C@H]1C(=O)N2CCC[C@H]2[C@]2(O)O[C@](NC(=O)[C@@H]3C=C4c5cccc6[nH]c(Br)c(c56)C[C@H]4N(C)C3)(C(C)C)C(=O)N12	8.43% (inactive)	–
CCn1cc(C(=O)O)c(=O)c2cnc(N3CCNCC3)nc21	5.55% [at 15.5 µM] (inactive)	–
CCOCC(O)COc1ccc(NC(=O)CC[S+](C)C)cc1 (stereo not given)	0.226% (inactive)	–
C#C[C@]1(O)CC[C@H]2[C@@H]3CCc4cc(OC5CCCC5)ccc4[C@H]3CC[C@@]21C	14.2% (inactive)	–
Nc1c(CC(=O)O)cccc1C(=O)c1ccc(Br)cc1	-0.186% (inactive)	–
C#CCN(C)CCCOc1ccc(Cl)cc1Cl	0.491% (inactive)	–
O=S(c1cc(Cl)cc(Cl)c1O)c1cc(Cl)cc(Cl)c1O	0.164% (inactive)	–
OCCN1CCN(CCCN2c3ccccc3C=Cc3ccccc32)CC1	0.496% [at 7.66 µM] (inactive)	12.6 µM (active)
O=C(Nc1ccc(S(=O)(=O)N2CCOCC2)cc1)c1cc(Cl)ccc1NS(=O)(=O)c1ccc(Cl)s1	-2.31% (inactive)	–
Clc1ccc(Cn2c(CN3CCCC3)nc3ccccc32)cc1	0.844% [at 15.5 µM] (inactive)	–
COc1cccc(N(C)C(=S)Oc2ccc3c(c2)CCCC3)n1	12.4% (inactive)	–
Nc1ncn([C@H]2C[C@H](O)[C@@H](CO)O2)c(=O)n1	-0.89% (inactive)	–

SMILES	PLD induction	Potency
COc1cc2nc(N3CCN(C(=O)C4COc5ccccc5O4)CC3)nc(N)c2cc1OC (stereo not given)	1.43% (inactive)	–
CC(CSC(=O)c1ccccc1)C(=O)N1C[C@@H](Sc2ccccc2)C[C@H]1C(=O)O (stereo not given in full)	-0.325% (inactive)	–
CCN(CC)CCOC(=O)C(Cc1cccc2ccccc12)CC1CCCO1 (stereo not given)	15.8% [at 15.5 µM] (inactive)	–
CC(=O)c1ccc2c(c1)N(CCCN1CCC(CCO)CC1)c1ccccc1S2	8.45% [at 15.5 µM] (inactive)	–
CC(=O)NO	0.0073% (inactive)	–
CCCCC/C=C\C/C=C\CCCCCCCC(=O)NC(C)c1ccccc1 (stereo not given)	-2.94% [at 7.66 µM] (inactive)	–
C#Cc1cccc(Nc2ncnc3cc(OCCOC)c(OCCOC)cc23)c1	–	10 µM (active)
CCCCC1=NC2(CCCC2)C(=O)N1Cc1ccc(-c2ccccc2-c2nn[nH]n2)cc1	1.29% (inactive)	–
CN1CCC(N(Cc2cccs2)c2ccccc2)CC1	-4.03% [at 7.66 µM] (inactive)	–
CCN(CC)CCNC(=O)c1cc(Br)c(N)cc1OC	1.06% (inactive)	–
COc1cc2c(cc1OC)C(C(C(=O)N(CCc1ccc(OC)c(OC)c1OC)CCc1ccc(OC)c(OC)c1OC)c1ccccc1)=NCC2 (stereo not given)	6.21% (inactive)	–
CN1CCN(C(c2ccccc2)c2ccccc2)CC1	-2.34% [at 15.5 µM] (inactive)	–
O=C(CS)Nc1ccccc1	0.942% [at 7.66 µM] (inactive)	–
O=C(NCCO[N+](=O)[O-])c1cccnc1	-0.0175% (inactive)	–
OC[C@H]1O[C@@H](OCCc2ccc(O)cc2)[C@H](O)[C@@H](O)[C@@H]1O	-0.021% (inactive)	–
N=c1ccn2c(n1)O[C@H]1[C@H](O)[C@@H](CO)O[C@H]12	-1.17% (inactive)	–
Cc1cccc(C)c1OCC(=O)N[C@@H](Cc1ccccc1)[C@@H](O)C[C@H](Cc1ccccc1)NC(=O)[C@H](C(C)C)N1CCCNC1=O	15.3% (inactive)	–
C[N+](C)(C)CCOC(=O)CCC(=O)OCC[N+](C)(C)C	-0.366% (inactive)	–
CCCCC	-0.314% (inactive)	–
